From PubChem BioAssay AID540356 (Broad Institute, 2011)
Among all 2,500 compounds or so, about 360 (14%) were called active. The list is a sample of the results. Values without a mark were called inactive.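 The calls were made as follows: active = signal-lowering compounds whose fitted half-maximal concentration AC50 is no higher than ten times their top tested concentration; inconclusive = flat curve with 30 to 70% inhibition, or poor fit; inactive = flat within 30%, signal increase, or AC50 above limit.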

Test: non-specific inhibitors of H2O2 luminol chemiluminescence – biochemical, luminescence, no ALR or DTT, cherry-pick, artefact control for ALR inhibitor project, dose response (AID 540356);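 as to activity change, negative = inhibition: 0% = median of neutral control wells and -100% = median of quercitin 100 µM wells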
Details: HRP/H2O2 luminol luminescence counterscreen; series mostly up to 10 µM; activity change, negative = inhibition: at the top concentration

SMILES | activity change, negative = inhibition [%] | AC50
Cc1ccc(Nc2c(-c3ccccc3O)nc3cnccn23)cc1 | 0.898 | 
Cc1occc1C(=O)N1CCCC(Nc2ccc(C(C)C)cc2)C1 (stereo unspecified) | -3.64 | 
CCn1c(-c2ccc(N)cc2)nc2ccccc21 | 5.07 | 
CCN(CC)c1ccc(NC(=O)CN2CCN(c3ccc(F)cc3)CC2)cc1 | -1.86 | 
NNC(=O)CCc1nc2ccc(O)cc2[nH]1 |  | 10.3 µM (active)
FC(F)(F)c1ccc(-c2nc(=S)[nH][nH]2)cc1 | -5 | 
Nc1ccc2nc(-c3ccccc3)[nH]c2c1 |  | 9.02 µM (active)
S=c1nc(-c2cccc(Cl)c2)[nH][nH]1 | -9.58 | 
Nc1cccc(CCc2ccncc2)c1 | -1 | 
COc1ccc(Nc2cccc(Cl)c2)c(C(=O)O)c1 | -13.4 | 
COc1ccc(-c2n[nH]c(=S)n2Cc2ccco2)cc1 | -2.38 | 
Cc1[nH]c2ccccc2c1N=Nc1cccc(C(=O)O)c1 | -10.3 | 
Cc1cccc(N/N=C/c2ccc(O)c(O)c2O)c1 | -9.18 | 
Clc1ccc(/C=C/c2ncc3ccccn23)cc1 | -2.76 | 
O=C(N/N=C/c1ccncc1)c1cccc(N/N=C/c2ccncc2)c1 | -0.954 | 
Nc1cccc(/C=C/c2ccncc2)c1 | -4.25 | 
CC(=O)NC(c1cc(Cl)c2ccccc2c1O)C(C)C (stereo unspecified) | -4.5 | 
COc1ccc(N2C(=O)CSC2c2ccc([N+](=O)[O-])cc2)cc1 (stereo unspecified) | 0.574 | 
Cc1nn(-c2ccccc2)c(C)c1-c1cc(C(=O)N/N=C/c2ccc(O)cc2)[nH]n1 | -5.99 | 
COc1ccc(/C=N/Nc2nc3ccccc3[nH]2)cc1OC | -4.23 | 
COc1cc(/C=C2\CCCc3c2nc2ccccc2c3C(=O)O)cc(Br)c1O | -1.92 | 
CN(C)Cc1ccccc1Sc1ccc(O)cc1O | -17.3 | 
CC(=O)N1CCN(c2ccc(NCc3cccc4ccccc34)cc2)CC1 | -12.5 | 
Cc1cc(N2CCN(c3ccccc3)CC2)n2ncnc2n1 | -4.68 | 
O=c1[nH]c(/C=C\c2ccccc2F)nc(O)c1[N+](=O)[O-] | 14.8 | 
COc1ccc(/C=N/NC(=O)c2ccncc2)cc1CN1CCN(c2ccc(F)cc2)CC1 | -3.54 | 

SMILES | activity change, negative = inhibition [%] | AC50
COc1ccc(NC2CCCN(C(=O)c3cn(C)c4ccccc34)C2)cc1 (stereo unspecified) | -14.7 | 
COc1ccc(N2CCN(C(=O)c3ccc(SC)cc3OC)CC2)cc1 | 0.908 | 
O=C1CCC(=O)N1CNc1ccc(Oc2ccccc2)cc1 | 0.862 | 
COc1cc(/C=N/NC(=O)c2ccc(CSc3nncn3C)cc2)cc(OC)c1O | -11 | 
CCN(CCNS(=O)(=O)c1ccc2[nH]c(=O)sc2c1)c1ccccc1 | -0.959 | 
Cc1cc(C)c(S(=O)(=O)Nc2ccc(O)cc2)c(C)c1 |  | 9.93 µM (active)
CCN(CC)Cc1c(-c2ccccc2)[nH]c2ccc(C)cc2c1=O | -0.224 | 
Cc1nc2ccc(-c3nc4ccc(N)cc4[nH]3)cc2[nH]1 |  | 4.68 µM (active)
COc1ccc(-c2cn[nH]c2N)c(OC)c1 |  | 7 µM (active)
Oc1cccc(Nc2c3ccccc3nc3ccccc23)c1 | -4.8 | 
CCc1[nH]nc(C(=O)N2CCCC(Nc3ccc(C(C)C)cc3)C2)c1C (stereo unspecified) | -2.33 | 
COc1ccccc1N1CCN(C2CCCN(C(=O)CCc3c(C)noc3C)C2)CC1 (stereo unspecified) | -1.06 | 
COc1cc(OC)cc(-c2cn[nH]c2N)c1 | 0.221 | 
O=C(CC1CCCC1)N1CCCC(Nc2ccc(F)cc2)C1 (stereo unspecified) | 0.017 | 
CC(=O)N1CC[n+]2c(-c3ccc(Cl)cc3)csc21 | -1.68 | 
CCS(=O)(=O)N1Cc2ccccc2CC1C(=O)N1CCN(c2ccccc2)CC1 (stereo unspecified) | 1.97 | 
Oc1ccc(NCc2cccs2)cc1 | -11.6 | 
CC(=O)Oc1cc2oc(=O)cc(C)c2cc1Cl | -1.43 | 
COC(=O)/C=C/S(=O)(=O)c1ccc(NC(C)=O)cc1 | -3.22 | 
S=c1[nH]nc(-c2ccncc2)n1Cc1ccco1 | -1 | 
O=C(CN1CCN(c2ccccc2)CC1)Nc1ccccc1Cl | -0.658 | 
Cc1ccc2c(C)c(C(=O)Nc3ccc(S(=O)(=O)Nc4onc(C)c4C)cc3)oc2c1 | -6.98 | 
Oc1ccc(-c2nc(-c3ccc(O)c(O)c3)cs2)cc1 |  | 6.17 µM (active)
CCCCC(NC(=O)Cc1c(C)c2cc3c(C)c(C)oc3c(C)c2oc1=O)C(=O)O (stereo unspecified) | -14.1 | 
Oc1ccc(/C=N/N=C/c2ccc(O)c(O)c2)cc1O |  | 2.39 µM (active)
O=c1[nH]c(/C=C\c2cccc(Cl)c2)nc(O)c1[N+](=O)[O-] | 2.32 | 

SMILES | activity change, negative = inhibition [%] | AC50
CCN(CC)c1ccc(NC(=O)c2ccc(Br)o2)c(C)c1 | -5.68 | 
O=C(O)c1ccc(CSc2nc3ccccc3o2)cc1 | -3.53 | 
CCN(CC)c1ccc(/C=N/NC(=O)c2cccc(N3CCCC3=O)c2)cc1 | -1.14 | 
COc1ccc2[nH]c(=S)[nH]c2c1 | -5.52 | 
CCN(CC)c1ccc(NS(=O)(=O)c2ccc(OC)cc2)cc1 | -0.963 | 
COc1ccc(O)c(-c2cc(-c3ccccc3[N+](=O)[O-])[nH]n2)c1 | -1.04 | 
O=C(C1CCCN(S(=O)(=O)c2cnc[nH]2)C1)N1CCN(c2ccc(Cl)cc2)CC1 (stereo unspecified) | -7.06 | 
CCn1c(-c2cc(OC)c(OC)c(OC)c2)n[nH]c1=S | -10.3 | 
CCCc1ccc(-c2cc(N)n[nH]2)cc1 | 1.55 | 
CCN(CCCNC(=O)CN(C)S(=O)(=O)c1cccc2nsnc12)c1cccc(C)c1 | -0.901 | 
CC1(C)Nc2ccccc2N(CC(=O)N2CCCCC2)C1=O | -0.3 | 
Cn1c(CSCc2ccc(Cl)cc2)n[nH]c1=S | -3.7 | 
COc1cc(/C=N/NC(=O)c2cccc([N+](=O)[O-])c2)cc(OC)c1O | -11.4 | 
Cc1ccc(NCCC(=O)c2cccs2)cc1C | -0.813 | 
O=C(Cc1ccc(Cl)cc1)N1CCN(c2ccccc2)CC1 | -0.387 | 
CCc1cc(C(=O)c2ccc(OC)cc2)c(NC(=O)CC(C)(C)CC(=O)O)s1 | -10.1 | 
O=C(NNc1cc(Br)c(O)c(Br)c1)c1ccccc1 | -1.51 | 
O=S(=O)(c1ccc2ccccc2c1)N1CCN=C1SCc1cccnc1 | -0.468 | 
Oc1ccc(C2CNCCc3c2cc(O)c(O)c3Cl)cc1 (stereo unspecified) |  | 5.92 µM (active)
O=C(O)C(c1ccccc1)N1C(=O)/C(=C\c2ccc(O)c(O)c2)SC1=S (stereo unspecified) |  | 5 µM (active)
COc1ccc(N2CCN(S(=O)(=O)c3cccc4cccnc34)CC2)cc1 | -0.663 | 
CNc1nnc(-c2cccc(N(C)C)c2)s1 |  | 1.05 µM (active)
COc1cc(/C=N/Nc2ccc([N+](=O)[O-])cn2)cc(OC)c1O | -0.153 | 
COc1cc(/C=N/Nc2nc3ccccc3[nH]c2=O)ccc1O | -1.19 | 
